Reference: PubChem BioAssay (EPA / NIEHS)
The source made the active and inactive calls. Rule for the calls: active = hit-call score of the fitted dose curve at least 0.9, where 1 is the maximum; inactive = score below 0.9.

Experiments:
[1] = APR_HepG2_NuclearSize_72hr: Apredica 72-hour HepG2 Assay for Nuclear Size (AID 2282925); conditions: high-content imaging, actives raise or lower the signal
How it was run: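 HepG2 cells dosed 72 h at 0.39–200 uM (10 concentrations, duplicate) in 0.5% v/v DMSO final. Fixed, Hoechst 33342-stained nuclei imaged; nuclear diameter measured by automated image analysis. Bidirectional fit versus DMSO.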

[2] = ATG_CRE_CIS: Attagene CIS-FACTORIAL HepG2 Assay for human cAMP Responsive Element (CRE) binding protein 3 (AID 2282926); conditions: HepG2 CRE cis-reporter, Attagene multiplexed mRNA; actives raise or lower the signal
How it was run: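 Transfected HepG2 were treated for 24 hours, then RNA was extracted and reporter cDNA amplified with sequence-specific primers. Labelled fragments were separated by capillary electrophoresis, and the CRE signal was fitted bidirectionally with DMSO as baseline.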

[3] = biological target: CCAAT/enhancer-binding protein beta (Homo sapiens) (UniProt P17676); assay: ATG_C_EBP_CIS: Attagene CIS-FACTORIAL HepG2 Assay for human CCAAT/Enhancer Binding Protein (C/EBP) beta (AID 2282927); conditions: HepG2 Attagene cis-factorial transcription factor reporter; actives raise or lower the signal
Chain of CCAAT/enhancer-binding protein beta (Homo sapiens) (P17676 whole entry, looked up): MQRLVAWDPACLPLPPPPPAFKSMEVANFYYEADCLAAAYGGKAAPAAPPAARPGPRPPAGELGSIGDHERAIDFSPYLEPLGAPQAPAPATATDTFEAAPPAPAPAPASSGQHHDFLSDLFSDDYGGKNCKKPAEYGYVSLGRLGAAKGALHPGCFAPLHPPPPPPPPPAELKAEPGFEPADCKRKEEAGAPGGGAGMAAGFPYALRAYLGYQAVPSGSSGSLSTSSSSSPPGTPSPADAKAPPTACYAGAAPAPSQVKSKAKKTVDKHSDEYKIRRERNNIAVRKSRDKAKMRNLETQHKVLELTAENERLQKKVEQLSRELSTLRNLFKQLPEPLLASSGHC
How it was run: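 Transiently transfected HepG2 (MRTU library, endogenous TF-driven promoters); 24 h dosing; total RNA → oligo(dT) RT → PCR → 6-FAM primer extension → HpaI digest → CE; fit bidirectionally vs DMSO.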

[4] = ATG_DR4_LXR_CIS: Attagene CIS-FACTORIAL HepG2 Assay for human Liver X Receptor (LXR), DR4 submotif (AID 2282929); conditions: HepG2 Attagene DR4 cis-reporter, mRNA transcription; actives raise or lower the signal
How it was run: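 After transient transfection with multiplexed cis-promoter reporter units, HepG2 cells received test chemicals for 24 h. Reporter mRNA induction, detected by fluorescence after RT-PCR and capillary electrophoresis, was scored relative to DMSO.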

[5] = biological target: Aryl hydrocarbon receptor (Homo sapiens) (UniProt P35869); assay: ATG_Ahr_CIS: Attagene CIS-FACTORIAL HepG2 Assay for human Aryl Hydrocarbon Receptor (Ahr) (AID 2282930); conditions: HepG2 AhR cis-factorial reporter transcription; actives raise or lower the signal
Chain of Aryl hydrocarbon receptor (Homo sapiens) (P35869 whole entry, looked up): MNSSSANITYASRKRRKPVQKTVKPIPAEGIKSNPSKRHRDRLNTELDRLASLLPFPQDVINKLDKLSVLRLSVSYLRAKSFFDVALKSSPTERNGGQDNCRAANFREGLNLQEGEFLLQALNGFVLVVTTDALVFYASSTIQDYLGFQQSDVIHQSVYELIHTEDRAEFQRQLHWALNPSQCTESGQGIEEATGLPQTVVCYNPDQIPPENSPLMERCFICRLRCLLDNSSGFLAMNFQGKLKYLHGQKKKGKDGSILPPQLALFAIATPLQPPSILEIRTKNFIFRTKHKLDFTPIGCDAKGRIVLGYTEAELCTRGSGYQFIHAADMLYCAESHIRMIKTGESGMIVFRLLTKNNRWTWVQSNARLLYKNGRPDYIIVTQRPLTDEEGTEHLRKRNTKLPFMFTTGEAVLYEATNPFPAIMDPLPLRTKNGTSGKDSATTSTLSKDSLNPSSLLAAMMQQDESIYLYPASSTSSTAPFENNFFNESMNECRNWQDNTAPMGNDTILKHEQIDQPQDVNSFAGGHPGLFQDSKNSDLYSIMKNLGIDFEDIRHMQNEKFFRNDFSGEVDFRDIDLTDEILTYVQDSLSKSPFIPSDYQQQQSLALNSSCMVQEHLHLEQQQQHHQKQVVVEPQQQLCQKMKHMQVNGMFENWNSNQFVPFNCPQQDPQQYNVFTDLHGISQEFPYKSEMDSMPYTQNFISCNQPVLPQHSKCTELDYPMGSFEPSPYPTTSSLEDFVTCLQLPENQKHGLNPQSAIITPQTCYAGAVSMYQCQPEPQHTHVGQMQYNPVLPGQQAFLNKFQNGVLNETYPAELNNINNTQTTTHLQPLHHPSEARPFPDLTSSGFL
How it was run: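 Read-out: reporter mRNA quantified by RT-PCR with fluorescent primer extension and capillary electrophoresis. Human HepG2 liver cells carried transfected cis-promoter reporter units and were exposed to chemical for 24 h; gain or loss fitted relative to DMSO.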

[6] = ATG_AP_1_CIS: Attagene CIS-FACTORIAL HepG2 Assay for human Activator Protein 1 (AP-1) (AID 2282931); conditions: HepG2 Attagene cis-factorial AP-1 reporter mRNA; actives raise or lower the signal
How it was run: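 After 24 h incubation with test chemical, RNA from transfected HepG2 cells was reverse-transcribed, amplified, fluorescently labelled and digested before capillary electrophoresis. Reporters were driven by cis-regulatory promoters; activity fitted bidirectionally versus DMSO.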

[7] = ATG_AP_2_CIS: Attagene CIS-FACTORIAL HepG2 Assay for human Activator Protein 2 (AP-2) (AID 2282932); conditions: HepG2 AP-2 cis-reporter, Attagene transcription factor profiling; actives raise or lower the signal
How it was run: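 HepG2 cells transiently transfected with cis-element reporter units and exposed for 24 h. Reporter mRNA measured by RT-PCR, FAM labelling, HpaI digestion and capillary electrophoresis. Changes in either direction fitted relative to DMSO.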

[8] = ATG_BRE_CIS: Attagene CIS-FACTORIAL HepG2 Assay for human Bone Morphogenetic Protein (BMP) Response Element (BRE) (AID 2282933); conditions: HepG2 BMP response element reporter, Attagene transcription factor profiling; actives raise or lower the signal
How it was run: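 Endogenous transcription factor activity at a BMP response element was monitored in transfected HepG2 cells 24 h after dosing. Fluorescent RT-PCR products were resolved by capillary electrophoresis, and activity was fitted in both directions versus DMSO.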

[9] = biological target: Retinoic acid receptor alpha (Homo sapiens) (UniProt P10276); assay: ATG_DR5_RAR_CIS: Attagene CIS-FACTORIAL HepG2 Assay for human Retinoic Acid Receptor Alpha (RARE), DR5 submotif (AID 2282934); conditions: HepG2 Attagene cis-factorial RARE DR5 reporter, mRNA; actives raise or lower the signal;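 for AC50: reporter responds to endogenous RAR alpha beta and gamma in HepG2 not RARA alone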
Chain of Retinoic acid receptor alpha (Homo sapiens) (P10276 whole entry, looked up): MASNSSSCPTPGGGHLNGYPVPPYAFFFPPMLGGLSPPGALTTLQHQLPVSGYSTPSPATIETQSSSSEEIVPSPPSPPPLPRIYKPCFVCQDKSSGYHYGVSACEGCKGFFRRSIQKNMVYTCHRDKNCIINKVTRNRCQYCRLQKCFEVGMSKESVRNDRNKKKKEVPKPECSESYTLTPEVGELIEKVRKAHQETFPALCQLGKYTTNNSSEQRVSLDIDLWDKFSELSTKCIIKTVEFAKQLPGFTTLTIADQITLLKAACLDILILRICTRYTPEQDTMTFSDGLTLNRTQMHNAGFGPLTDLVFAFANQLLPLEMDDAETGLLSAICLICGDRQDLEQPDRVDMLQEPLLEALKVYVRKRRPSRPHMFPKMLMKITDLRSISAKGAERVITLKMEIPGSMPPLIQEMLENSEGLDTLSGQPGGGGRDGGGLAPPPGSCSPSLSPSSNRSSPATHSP
How it was run: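 Read-out: DR5-driven reporter transcript measured by RT-PCR, 6-FAM primer extension, HpaI digest and capillary electrophoresis. Human HepG2 liver cells carry transiently transfected cis-element reporter constructs; dosing lasts 24 h. Gain or loss of signal fitted against DMSO baseline.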

[10] = biological target: Transcription factor E2F1 (Homo sapiens) (UniProt Q01094); assay: ATG_E2F_CIS: Attagene CIS-FACTORIAL HepG2 Assay for human E2F Transcription Factor 1 (AID 2282935); conditions: HepG2 Attagene cis-reporter, E2F reporter RNA transcripts; actives raise or lower the signal
Chain of Transcription factor E2F1 (Homo sapiens) (Q01094 whole entry, looked up): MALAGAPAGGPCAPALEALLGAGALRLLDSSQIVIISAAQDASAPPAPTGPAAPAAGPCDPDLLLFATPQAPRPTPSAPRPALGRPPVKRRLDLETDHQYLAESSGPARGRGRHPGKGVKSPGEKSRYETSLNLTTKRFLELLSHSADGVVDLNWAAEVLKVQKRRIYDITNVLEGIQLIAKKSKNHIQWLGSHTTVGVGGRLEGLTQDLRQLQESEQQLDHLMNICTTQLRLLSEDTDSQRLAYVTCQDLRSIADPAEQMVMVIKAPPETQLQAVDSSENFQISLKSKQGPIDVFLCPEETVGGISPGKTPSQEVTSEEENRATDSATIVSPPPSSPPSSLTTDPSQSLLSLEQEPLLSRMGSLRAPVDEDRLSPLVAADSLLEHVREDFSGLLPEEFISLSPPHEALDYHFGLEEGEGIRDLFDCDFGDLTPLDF
How it was run: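 Endogenous E2F1 activity read through cis-promoter reporter units transfected into HepG2. After 24 h compound treatment, reporter mRNA measured by RT-PCR, HpaI digestion and capillary electrophoresis. Bidirectional fit versus DMSO.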

[11] = ATG_E_Box_CIS: Attagene CIS-FACTORIAL HepG2 Assay for human Enhancer Box (E-box) (AID 2282936); conditions: HepG2 E-box cis-reporter transcription, actives raise or lower the signal
How it was run: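 HepG2 cells transiently transfected with multiplexed cis-element reporter units, dosed 24 h; reporter mRNA quantified by RT-PCR, 6-FAM labelling, HpaI digestion and capillary electrophoresis. E-box (USF1) signal fitted bidirectionally vs DMSO.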

[12] = ATG_M_61_CIS: Attagene CIS-FACTORIAL HepG2 Assay for M61 Transcription Factor (Internal Marker) (AID 2282937); conditions: HepG2 Attagene CIS-FACTORIAL M61 internal marker reporter; actives raise or lower the signal
How it was run: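 Using transiently transfected HepG2 liver cells, reporter transcript levels were assessed 24 h post-dosing by RT-PCR and capillary electrophoresis. Changes in either direction were fitted relative to DMSO controls.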

[13] = ATG_EGR_CIS: Attagene CIS-FACTORIAL HepG2 Assay for human Early Growth Response 1 (EGR1) (AID 2282938); conditions: HepG2 Attagene CIS-FACTORIAL EGR reporter mRNA; actives raise or lower the signal
How it was run: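 Fluorescent capillary-electrophoresis signal of reporter cDNA fragments serves as read-out. HepG2 cells bear transiently transfected cis-promoter reporter units and are exposed 24 h; gain- or loss-of-signal is fitted against DMSO.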

[14] = ATG_M_19_CIS: Attagene CIS-FACTORIAL HepG2 Assay for M19 Transcription Factor (Internal Marker) (AID 2282939); conditions: HepG2 Attagene CIS-FACTORIAL M19 internal marker reporter; actives raise or lower the signal
How it was run: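 Background-control endpoint from a multiplexed HepG2 reporter panel. Cells carrying cis-regulated reporter constructs are treated 24 h, then reporter transcripts are amplified, fluorescently labelled and sized by capillary electrophoresis. DMSO defines baseline.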

[15] = ATG_ERE_CIS: Attagene CIS-FACTORIAL HepG2 Assay for Estrogen Response Element (ERE) (AID 2282940); conditions: HepG2 ERE cis-reporter, Attagene RNA transcript; actives raise or lower the signal
How it was run: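 Cells used were human hepatoma HepG2, transfected with multiple reporter transcription units under cis-regulatory promoters. Reporter mRNA, read 24 h post-dosing via fluorescent RT-PCR products on capillary electrophoresis, was fitted bidirectionally relative to DMSO.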

[16] = ATG_Ets_CIS: Attagene CIS-FACTORIAL HepG2 Assay for human Erythroblast Transformation Specific (ETS) (AID 2282941); conditions: HepG2 ETS cis-reporter transcription, actives raise or lower the signal
How it was run: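 HepG2 cells transfected with multiple cis-regulated reporter units measuring endogenous ETS-driven transcription, 24 h after dosing. Reporter mRNA quantified by RT-PCR with capillary electrophoresis; bidirectional fit relative to DMSO.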

[17] = biological target: Hepatocyte nuclear factor 3-beta (Homo sapiens) (UniProt Q9Y261); assay: ATG_FoxA2_CIS: Attagene CIS-FACTORIAL HepG2 Assay for human Forkhead box A2 (FOXA2) (AID 2282942); conditions: HepG2 cis-reporter transcription factor activity, 24 h; actives raise or lower the signal
Chain of Hepatocyte nuclear factor 3-beta (Homo sapiens) (Q9Y261 whole entry, looked up, the tested form may be a part): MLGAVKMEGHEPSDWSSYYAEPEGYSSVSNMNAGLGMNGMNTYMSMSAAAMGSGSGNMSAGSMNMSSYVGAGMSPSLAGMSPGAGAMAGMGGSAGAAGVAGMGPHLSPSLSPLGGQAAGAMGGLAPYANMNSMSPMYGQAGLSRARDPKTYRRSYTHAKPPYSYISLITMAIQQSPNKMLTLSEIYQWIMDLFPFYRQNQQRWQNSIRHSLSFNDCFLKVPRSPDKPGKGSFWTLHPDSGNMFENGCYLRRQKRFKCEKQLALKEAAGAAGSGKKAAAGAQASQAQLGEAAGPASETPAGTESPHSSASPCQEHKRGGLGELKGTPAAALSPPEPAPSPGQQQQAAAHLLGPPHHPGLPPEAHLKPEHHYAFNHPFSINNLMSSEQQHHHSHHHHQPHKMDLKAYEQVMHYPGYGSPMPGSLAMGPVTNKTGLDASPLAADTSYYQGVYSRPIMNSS
How it was run: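 Fluorescence signal of reporter cDNA fragments, separated by capillary electrophoresis, reflects endogenous transcription factor activity in transfected HepG2 after 24 h. Both increases and decreases fitted against DMSO.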

[18] = ATG_FoxO_CIS: Attagene CIS-FACTORIAL HepG2 Assay for human Forkhead box O (FoxO) (AID 2282943); conditions: HepG2 Attagene cis-reporter, FoxO element, mRNA; actives raise or lower the signal
How it was run: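 Read-out: fluorescence of 6-FAM-labelled reporter cDNA fragments resolved by capillary electrophoresis. Transiently transfected HepG2 cells were dosed for 24 h; activity fitted in both directions relative to DMSO controls.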

[19] = ATG_GATA_CIS: Attagene CIS-FACTORIAL HepG2 Assay for human GATA Binding Protein (AID 2282944); conditions: HepG2 GATA cis-element reporter, Attagene multiplex mRNA; actives raise or lower the signal
How it was run: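 Endogenous transcription factor activity was captured through cis-promoter-driven reporters in transfected HepG2 cells. After 24 h exposure, reporter transcripts were quantified by RT-PCR with fluorescent capillary electrophoresis, and responses fitted both directions against DMSO.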

Measured: AC50

CCCCCCCCCCCCCO
active: [2] 10.3 µM | [6] 34.3 µM | [8] 34.3 µM | [9] 11.7 µM | [11] 21.8 µM
inactive: [1] | [3] | [4] | [5] | [7] | [10] | [12] | [13] | [14] | [15] | [16] | [17] | [18] | [19]

CCc1c(C(=O)NN2CCCCC2)nn(-c2ccc(Cl)cc2Cl)c1-c1ccc(Br)cc1
active: [4] 1.91 µM | [6] 3.93 µM | [9] 2.16 µM | [13] 3.12 µM | [15] 6.06 µM
inactive: [1] | [2] | [3] | [5] | [7] | [8] | [10] | [11] | [12] | [14] | [16] | [17] | [18] | [19]

Nc1ccc2c(c1)C(=O)c1ccccc1C2=O
active: [15] 7.14 µM
inactive: [1] | [2] | [3] | [4] | [5] | [6] | [7] | [8] | [9] | [10] | [11] | [12] | [13] | [14] | [16] | [17] | [18] | [19]

NC(=O)Cn1c(=O)cc(CCN2CCN(c3nccc4sccc34)CC2)c2ccc(F)cc21
inactive: [1] | [2] | [3] | [4] | [5] | [6] | [7] | [8] | [10] | [11] | [12] | [13] | [14] | [15] | [16] | [17] | [18] | [19]
